Measurements: PubChem BioAssay AID1650 (Southern Research Specialized Biocontainment Screening …, 2009)
Entries with a potency or affinity are not part of this list. Active and inactive are the calls of the source. The rule behind the calls is not given here.

Experiment: host cell cytotoxicity of antiviral hits, dose response, cytotoxicity control for West Nile virus antiviral project, secondary assay (AID 1650)
Settings: Mammalian host cell viability, cytotoxicity counter-screen; series mostly up to 10 µM

Row | SMILES | outcome
1 | CC(=O)Nc1ccccc1N(CC(O)Cn1c2ccccc2c2ccccc21)S(=O)(=O)c1ccc(C)cc1 (stereo not given) | inactive
2 | Cc1cncn1CCc1nc2c3ccccc3nc(SCC(=O)Nc3cccc(Cl)c3)n2n1 | inactive
3 | COc1ccc(CN2[C@@H](CC(C)=O)c3ccc(/C=C/C(C)=O)cc3S2(=O)=O)cc1 | inactive
4 | CN(C)CCNC(=O)c1cc2sc3ccccc3c2s1 | inactive
5 | CN1C2CCC1/C(=C\c1ccccc1)C(=O)/C2=C\c1ccccc1 | inactive
6 | Cc1ccc(C)c(N2CCN(CCCNC(=O)CCC(=O)N3CCOc4ccc(Cl)cc43)CC2)c1 | inactive
7 | CCN(CC)CCNC(=O)c1sc2ncn(CC(=O)Nc3ccc(C)c(Cl)c3)c(=O)c2c1C | inactive
8 | Cc1ccc(C)c(N2CCN(CCCNC(=O)Cn3cccc3C(=O)c3ccccc3)CC2)c1 | inactive
9 | CCn1nc(C)c(CN2CCC(C(=O)Nc3cccc(-c4cccc(F)c4)c3)CC2)c1C | inactive
10 | O=C(CCN1C(=O)/C(=C/c2ccccc2)SC1=S)NCCc1ccc(O)cc1 | inactive
11 | Cc1ccc(Nc2nc(N)c([N+](=O)[O-])c(N3CCCC(C)C3)n2)cc1C (stereo not given) | inactive
12 | COc1ccc(-n2c(=S)[nH]c3cc(C(=O)NCc4cccnc4)ccc3c2=O)c(OC)c1 | inactive
13 | O=C(CCN1C(=O)/C(=C/c2ccc(F)cc2)SC1=S)NCCc1ccc(O)cc1 | inactive
14 | CCOC(=O)C1(Cc2ccccc2C(F)(F)F)CCN(C2CCN(C(C)C)CC2)CC1 | inactive
15 | CCCN1CCN(CCCNC(=O)c2ccc3nc(N4CCC(C)CC4)sc3c2)CC1 | inactive
16 | CN1CCN(CCCN2c3ccccc3Sc3ccc(C(F)(F)F)cc32)CC1 | inactive
17 | Cc1ccccc1C(=O)c1cccn1CC(=O)NCCN1CCN(c2cccc(C)c2C)CC1 | inactive
18 | O=C(Nc1ccc(F)cc1)c1nc[nH]c1C(=O)Nc1ccccc1[N+](=O)[O-] | inactive
19 | COC(=O)C1(O)CC(C(C)C)=NN1C(=O)c1ccc(Cl)cc1 (stereo not given) | inactive
20 | CC1=CC(C)(C)N2C(=O)C3(NCCc4c3[nH]c3ccccc43)c3cc(C)cc1c32 (stereo not given) | inactive

Row | SMILES | outcome
21 | CCn1ncc(CN2CCC(C(=O)Nc3cccc(-c4cccc(F)c4)c3)CC2)c1C | inactive
22 | CCN(CC)CCCNC(=S)N1CCN(c2nc(-c3ccccc3)cs2)CC1 | inactive
23 | Cc1cc(C)c(CSc2ncc(-c3ccc([N+](=O)[O-])cc3)[nH]2)c(C)c1 | inactive
24 | CCCN(CCC)CCCNC(=S)Nc1ccc2nc(N3CCCC3)cc(C)c2c1 | inactive
25 | O=C(CCC1CCCC1)N=C1SC2CS(=O)(=O)CC2N1Cc1ccccc1 (stereo not given) | inactive
26 | COc1ccc(-c2cc3c(=O)n(CC(=O)NCc4ccccc4F)ncn3n2)cc1 | inactive
27 | COc1cccc(/C=N/NC(=O)c2cc(-c3cccn3C)n[nH]2)c1O | inactive
28 | COCCn1c(SCC(=O)Nc2nnc(C)s2)nnc1-c1ccncc1 | inactive
29 | CN1CCN(CCNC(=O)c2ccc3nc(-c4ccc(F)cc4)c(-c4ccc(F)cc4)nc3c2)CC1 | inactive
30 | CN(C)CCN(C)Cc1ccccc1Sc1cccc2ccccc12 | inactive
31 | Cc1cccc(CN2CCC(CNC(=O)CSc3cc(=O)n(C)c4cc(Cl)ccc34)CC2)c1 | inactive
32 | CCN1CCN(c2ncc(C(=O)Nc3cc(Cl)c(OC)cc3OC)c3ccccc23)CC1 | inactive
33 | COc1ccc2[nH]c3nc(SCc4nnc(-c5ccc(C)cc5)o4)nnc3c2c1 | inactive
34 | C=CCNC(=O)c1ccc(-c2nc(-c3ccc(Cl)cc3Cl)cs2)cc1 | inactive
35 | CCN(CC)CCCC(C)NC(=O)c1c(NC(=O)c2ccccc2)sc2c1CCCC2 (stereo not given) | inactive
36 | COc1ccc([C@@H]2[C@@H]3C(=O)N(C(C)(C)C)C(=O)[C@@H]3[C@]3(Cc4ccccc4)C(=O)N(c4ccc(Br)cc4)C(=O)N23)cc1 | inactive
37 | Cc1cc(C)cc(N(CC(=O)NCc2ccco2)S(=O)(=O)c2c(C)noc2C)c1 | inactive
38 | CCOC(=O)c1cn(CC(=O)Nc2ccc(C(C)C)cc2)nn1 | inactive
39 | COc1cccc2sc3ccc(NCCC4CCCN4C)cc3c(=O)c12 (stereo not given) | inactive
40 | CC(C)(C)n1nnnc1C(c1ccccc1)N1CCc2ccccc2C1 (stereo not given) | inactive
